Sampled rows, rich in hits. Any-hit rate of the full collection: about 0.77%.
RecA intein inh – Mtb RecA intein splicing inhibitors, primary screen, biochemical, fluorescence, HTS; Protein RecA (Mycobacterium tuberculosis (strain ATCC 25618 / H37Rv)), P9WHJ3; cell-free RecA intein splicing; inhibition, % (concentration not given with the values); 0.75% of 290,000 active; AID 2221, 2009; in the data active = inhibition above about 30%;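 note: 0% = vehicle wells and 100% = reference inhibitor control wells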
Target sequence (P9WHJ3 whole entry, looked up): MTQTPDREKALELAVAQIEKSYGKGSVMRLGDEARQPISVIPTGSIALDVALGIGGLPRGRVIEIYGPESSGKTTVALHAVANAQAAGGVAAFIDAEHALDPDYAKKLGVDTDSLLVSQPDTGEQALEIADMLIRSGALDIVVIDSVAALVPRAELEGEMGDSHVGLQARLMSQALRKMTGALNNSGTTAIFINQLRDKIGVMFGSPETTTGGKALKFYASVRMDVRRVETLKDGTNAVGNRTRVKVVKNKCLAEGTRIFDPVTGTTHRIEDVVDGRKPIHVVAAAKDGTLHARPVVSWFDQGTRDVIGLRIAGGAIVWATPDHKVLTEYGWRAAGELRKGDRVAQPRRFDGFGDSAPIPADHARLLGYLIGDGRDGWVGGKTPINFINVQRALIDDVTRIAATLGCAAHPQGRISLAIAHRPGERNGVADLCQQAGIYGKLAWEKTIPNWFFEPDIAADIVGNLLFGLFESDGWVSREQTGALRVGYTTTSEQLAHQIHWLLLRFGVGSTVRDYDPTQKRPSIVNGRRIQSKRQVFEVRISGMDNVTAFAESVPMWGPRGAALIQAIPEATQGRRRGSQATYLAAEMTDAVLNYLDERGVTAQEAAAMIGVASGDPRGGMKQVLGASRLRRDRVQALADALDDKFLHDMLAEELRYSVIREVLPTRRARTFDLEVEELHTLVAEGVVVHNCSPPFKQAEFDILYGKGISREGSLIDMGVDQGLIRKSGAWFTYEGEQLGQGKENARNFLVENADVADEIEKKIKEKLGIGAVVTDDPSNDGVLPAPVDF
Rv3671c protease – Rv3671c serine protease inhibitors, primary screen, biochemical, fluorescence polarization, M. tuberculosis H37Rv; 0.048% of 320,000 active; AID 2606, 2010; inhibition, % at 5.96 µM; P9WHR9; in the data active = inhibition above about 38%;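 note: extracellular domain of Rv3671c used as enzyme; 0% = enzyme with DMSO and 100% = no enzyme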
Mtb hypoxia inh – PubChem AID 1159583 | M. tuberculosis hypoxia-regulated fluorescent reporter, fluorescence | fluorescence inhibition, % (concentration not given with the values) | 0.1% of 300,000 active; in the data active = fluorescence inhibition mostly above about 23%, no sharp cut-off; inactive = mostly below about 17%
Mtb bLac sens – beta-lactam sensitization of Mtb H37Rv, H37Rv. M. tuberculosis H37Rv growth with meropenem, percent inhibition. inhibition, % at 25 µM. 0.27% of 330,000 active;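 note: growth measured after seven days incubation then overnight dye step; 0% = bacteria only wells and 100% = bacteria with antibiotic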
Mtb UGM inh – M. tuberculosis UGM enzyme inhibitors, primary screen, biochemical, fluorescence polarization, single point; purified UGM, fluorescence polarization probe displacement; inhibition, % at 10 µM; 0.06% of 320,000 active; AID 504406, 2011; in the data active = inhibition above about 10%, passing the limit was not always enough
GFP chromo cs – counter-screen: blocks GFP chromophore formation, dose response, counter-screen, biochemical, fluorescence, homogeneous; EC50, µM; 83% of 2,100 active; shares compounds with RecA intein inh; cell-free GFP chromophore formation; AID 434968, 2010
* hit, by the source's call; u = inconclusive; x = not tested or not shown. Unless noted, the rule behind the calls is not given here.

SMILES	RecA intein inh	Rv3671c protease	Mtb hypoxia inh	Mtb bLac sens	Mtb UGM inh	GFP chromo cs
CC(C)(c1ccccc1)c1ccc(OCC2CO2)cc1 (configuration not stated)	41*	1	12	1	-1	>38
COc1ccc2c(c1)C1=NN(C(C)=CC(C)=O)C(c3cccc(F)c3)C1CC2 (configuration not stated)	x	x	-9	x	x	x
CCOC(=O)c1ccccc1Nc1cn(C(C)=O)c2ccccc12	5	6	x	69	3	x
CC1CN(C(C)CO)C(=O)c2cc(NC(=O)Nc3ccc(C(F)(F)F)cc3)ccc2OC1CN(C)S(=O)(=O)c1cccs1 (configuration not stated)	x	x	10	x	x	x
CCOc1cc(C2C(C#N)=C(N)Oc3n[nH]c(-c4ccncc4)c32)cc([N+](=O)[O-])c1O (configuration not stated)	12	-5	6	4	1	x
Cc1cccc(CS(=O)(=O)c2ncc(Cl)c(C(=O)NCc3ccc4c(c3)OCO4)n2)c1	51*	-1	-2	4	1	11*
COc1cc(C(=O)NCC(=O)N/N=C/c2ccco2)cc(OC)c1OC	-1	7	x	2	4	x
Cc1ccc(S(=O)c2snnc2C)cc1 (configuration not stated)	2	-2	5	-6	1	x
CC(=Cc1ccc(C(=O)O)cc1)c1ccc2c(c1)C(C)(C)CCC2(C)C	x	x	1	x	x	x
COC(=O)c1nc(-c2ccc3c(n2)C(=O)C(N)=C(OC)C3=O)c(N)c(-c2ccc(OC)c(OC)c2O)c1C	94*	-52	18	66	2	0.84*
O=C(O)c1ccc(NN=C/C=C/c2ccccc2[N+](=O)[O-])cc1	x	x	4	x	x	x
Cn1c(N)c(C(=O)COC(=O)C2CCCN2S(=O)(=O)c2ccc(Cl)cc2)c(=O)n(C)c1=O (configuration not stated)	x	x	-13	x	x	x
CC(=O)Nc1ccccc1NC(=O)C/C(C)=N/NC(=O)C(=O)N1CCCCC1	85*	-5	x	5	-1	10*
O=C(CCl)c1cc2c3c(c1)CC(=O)N3CCC2	44*	1	x	99	0	39*
COc1cc2c(cc1OC)-c1c3c(cc4c1[C@@H](C2)N(C)CC4)OCO3	44*	-132	x	94	1	21*
Nc1c(O)cccc1C(=O)O	71*	-64	-6	-2	0	6.1*
O=C1C(Cl)=C(NCCN2CCCCC2)C(=O)c2ccccc21	48*	-46	25	63	2	26*
CCn1c(Cl)c(C=O)s/c1=N\S(=O)(=O)c1ccccc1	89*	-2	x	-5	1	15*
CN1CCN(C(=O)C2=CC(C3CCCCC3)CC(OCCCCO)O2)CC1 (configuration not stated)	x	x	8	x	x	x
COc1ccccc1CN1CCSCC1	33*	6	5	-1	-1	25*
COCCn1c(C(=O)N2CCCC2)cc2c1CC1CN(C(=O)c3ccccc3)[C@@](Cc3ccc(F)cc3)(C(=O)OC)C21 (some centres not stated)	x	x	4	x	x	x
CC1CN(C(C)CO)C(=O)c2cc(NC(=O)Cc3cn(C)c4ccccc34)ccc2OC1CN(C)S(=O)(=O)c1ccc(F)cc1 (configuration not stated)	x	x	6	x	x	x
CNCc1ccccc1Sc1ccc(O)c(O)c1	88*	-1	2	-1	1	3.3*
O=C1c2cc(F)ccc2-n2c1nc1ccccc1c2=O	94*	6	x	u	-2	>38
O=C(OCn1ncc(Cl)c(Cl)c1=O)c1ccc(F)cc1	75*	-12	x	100	1	8.1*
SMILES	RecA intein inh	Rv3671c protease	Mtb hypoxia inh	Mtb bLac sens	Mtb UGM inh	GFP chromo cs
CC1=C(CC(=O)c2ccccc2)C(=O)c2ccccc2C1=O	43*	-57	-6	100	2	26*
COCCNC(=O)Cn1cc(/C=C2\C(=O)NC(=O)N(c3cccc(C)c3C)C2=O)c2ccccc21	0	-4	4	-1	2	x
CCCc1ccc(/C=C2\C(=O)c3ccccc3C(O)=C2C(=O)OCC)cc1	36*	-28	x	x	-2	10*
Cc1onc(-c2c(F)cccc2Cl)c1C(=O)NCc1ccc2c(c1)OCO2	-1	3	2	-11	-2	x
CC(=O)Oc1c(/C=C(\C#N)C(N)=O)[nH]c2ccccc12	74*	x	-12	x	x	0.054*
O=c1c(Cl)c(Nc2cccc(Cl)c2)cnn1-c1nc2ccccc2s1	1	-5	4	u	1	x
O=C(C=Cc1ccco1)N1CCCC(c2ccccc2)C1 (configuration not stated)	x	x	3	x	x	x
O=C(CNc1ccccc1)N/N=C/c1ccc([N+](=O)[O-])o1	-6	0	x	100	0	x
CCN(CC)CCNC(=O)c1ccc2c(c1NCCO)C(=O)c1ccccc1C2=O	78*	-26	11	28	1	6.9*
COc1ccc(CNC(=O)C(c2ccc(C)o2)N(C(=O)c2snc(C(N)=O)c2N)c2ccccc2OC)cc1 (configuration not stated)	36*	-22	1	-3	-1	>38
Cc1c(C(=O)NN)nn(-c2ccc(Cl)cc2)c(=O)c1C#N	43*	-14	-8	4	0	31*
CC(=O)Oc1ccc2ccccc2c1C(NC(=O)Cc1ccccc1)c1ccc(Cl)cc1 (configuration not stated)	43*	-11	4	6	1	>38
CCOC(=O)c1c(C)nc2ccccc2c1-c1ccccc1	5	0	11	7	-1	x
CC1CN(CCc2ccccc2)C(=O)C1CC(=O)NCc1ccccc1 (configuration not stated)	x	x	4	x	x	x
CCOc1cc(/C=C2/SC(=S)N(Cc3ccccc3)C2=O)ccc1O	33*	-18	12	8	-5	28*
O=C(CCl)N(Cc1ccccc1)c1ccccc1	73*	3	x	-5	1	24*
COc1ccc(C2CC(=O)C=C(c3ccc(-c4ccccc4)c(F)c3)C2)cc1OC (configuration not stated)	x	x	11	x	x	x
CCOC(=O)c1cccc(-n2cccc2C=C2NC(=O)N(CC(=O)O)C2=O)c1	x	x	9	x	x	x
CC1C(=O)OC2CC34C5CC(C(C)(C)C)C36C(OC(=O)C6O)OC4(C(=O)O5)[C@]21O (some centres not stated)	x	x	14	x	x	x
O=S(=O)(c1ccccc1S(=O)(=O)N1CCCCC1)N1CCCCC1	-11	0	-7	-3	-4	x

Screening results (PubChem)
